Bioassay records from PubChem.
Pol iota inh – qHTS for Inhibitors of Polymerase Iota. DNA polymerase iota (Homo sapiens), Q9UNA4. Potency, µM (doses to about 115 µM), for inactives: at the highest dose activity, negative = inhibition, most hits filed as inhibitors. actives 1% (n = 390,000). Pol iota fluorescent replication assay, 10 min. AID 588590, 2011
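Fluorescent replication assay read twice, at 0 min and 10 min after adding 50 nM (final) substrate. Enzyme (10 nM) and compounds were first incubated 15 min at room temperature; enzyme-free buffer wells were negative controls.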
Pol eta inh – qHTS for Inhibitors of Polymerase Eta; DNA polymerase eta (Homo sapiens), Q9Y253; recombinant Pol eta, fluorescent DNA replication assay; Potency, µM (titrated, usually from 114 µM), for inactives: at the top dose activity change, negative = inhibition, actives largely listed as inhibitors; actives 1.2% (n = 390,000); AID 588591, 2011; note: % is set by controls: 0 for no effect and ±100 for the full control effect
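Fluorescent replication assay: 50 nM final substrate added after a 15 min room-temperature compound preincubation with 10 nM enzyme. Signal taken at 0 min and again at 10 min.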
Pol kappa inh – qHTS for Inhibitors of Polymerase Kappa; DNA polymerase kappa (Homo sapiens), Q9UBT6; purified Pol kappa, fluorescent DNA synthesis assay, 10 min; Potency, µM (top dose mostly 107 µM), for the others: at the top dose activity, negative = inhibition, hits mostly inhibitors; actives 0.53% (n = 400,000); AID 588579, 2011; note: % is set by controls: 0 for no effect and ±100 for the full control effect
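Pol kappa 10 nM + cpd, 15 min RT; start w/ substrate 50 nM final; fluorescence kinetic read, 0 and 10 min. Neg ctrl: buffer, no enzyme.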
L3MBTL1 inh – qHTS Assay for the Inhibitors of L3MBTL1; AlphaScreen L3MBTL1–H3K9me1 peptide binding; Potency, µM (series often up to 57.1 µM), inactives show at the top dose activity, negative = inhibition, usual class: inhibitors; actives 0.66% (n = 230,000); note: % is set by controls: 0 for no effect and ±100 for the full control effect; nearly all actives have a fitted effect of over 60% in size
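First, the protein-peptide complex forms for 30 min at room temperature (L3MBTL1 50 nM, biotinylated H3K9me1 peptide 75 nM). Next, compounds are pin-transferred and incubated 30 min. Finally, AlphaScreen beads are added and read after 30 min.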
POLB inh – qHTS Assay for Inhibitors of DNA Polymerase Beta; Potency, µM (titrated, usually from 114 µM), for inactives: at the highest dose activity change, negative = inhibition, hits mostly inhibitors; actives 1.3% (n = 340,000); AID 485314, 2010; Pol beta primer extension/strand displacement, fluorescence kinetic; P06746; note: % is set by controls: 0 for no effect and ±100 for the full control effect
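Curves were derived by four-parameter Hill fits of normalized qHTS data. The kinetic fluorescent primer-extension read was taken at 0 and 10 min after 50 nM substrate, following a 15 min room-temperature preincubation of 10 nM enzyme with compounds.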
APEX1 inh – qHTS Assay for Inhibitors of the Human Apurinic/apyrimidinic Endonuclease 1 (APE1). DNA repair nuclease/redox regulator APEX1 (Homo sapiens), P27695. Potency, µM (highest dose often 65.8 µM), without a hit: at the top dose activity change, negative = inhibition, hits mostly inhibitors. recombinant APE1, TAMRA/BHQ-2 abasic DNA cleavage fluorescence. actives 0.35% (n = 350,000);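 note: plate controls were vehicle for no effect and reference inhibitor for full effect; nearly all actives have a fitted effect of over 55% in size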
Target sequence (P27695 whole entry, looked up): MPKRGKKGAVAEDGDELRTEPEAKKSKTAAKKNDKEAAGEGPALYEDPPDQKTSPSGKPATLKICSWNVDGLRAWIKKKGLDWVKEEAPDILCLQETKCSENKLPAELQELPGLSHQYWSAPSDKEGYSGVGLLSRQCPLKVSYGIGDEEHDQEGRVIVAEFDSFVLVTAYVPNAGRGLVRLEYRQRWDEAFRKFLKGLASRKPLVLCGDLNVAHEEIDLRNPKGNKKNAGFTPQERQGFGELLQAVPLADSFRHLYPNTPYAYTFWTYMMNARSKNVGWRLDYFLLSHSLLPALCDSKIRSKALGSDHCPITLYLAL
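APE1 at 0.75 nM final was preincubated with compound 15 min at room temperature, then 50 nM double-stranded THF abasic-site substrate (5'-TAMRA/3'-BHQ-2) was added. Fluorescence (ex 525/em 598 nm) was read kinetically; third-minus-first read gave activity.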
PGK validate – qHTS for inhibitors of Phosphogylcerate Kinase: Hit Validation Screen; Potency, µM (titrated, usually from 57.5 µM), for the others: top-dose activity change, negative = inhibition, actives largely listed as inhibitors; AID 686980, 2013; shares compounds with Pol kappa inh; TbPGK coupled GAPDH assay, Kinase-Glo luminescence; actives 79% (n = 500); note: % is set by controls: 0 for no effect and ±100 for the full control effect; nearly all actives have a fitted effect of over 65% in size
Pol iota confirm – qHTS for Inhibitors of Polymerase Iota: Confirmatory Assay for Cherry-picked Compounds | Potency, µM, most hits filed as inhibitors | shares compounds with Pol kappa inh | Pol iota primer extension, TAMRA/BHQ fluorescence | actives 77% (n = 1,500)
An asterisk follows results filed as active; ? = inconclusive; · = no result shown; [ ] = dose if it differs, or a comment. Hits are enriched below; roughly 2.5% of the tested compounds scored in any of these assays. Calls come from the whole dose curve; as a rule, active = well fitted curve in the direction sought with a large enough effect; inconclusive = small, poorly fitted or top-dose-only effect, or another doubt; inactive = no such curve, though single readings can be large; an effect the other way counts as inactive or inconclusive. Potency is the fitted concentration of half-maximal effect.

SMILES	Pol iota inh	Pol eta inh	Pol kappa inh	L3MBTL1 inh	POLB inh	APEX1 inh	Pol iota confirm	others
O=C(O)Cc1cccc(=O)c(O)c1C(=O)O	22µM*	4µM*	?	·	·	·	·	PGK validate=5.2µM*
CCOc1ccc(/C=C2/SC(=S)N(CCC(=O)Nc3ccc(C(=O)O)cc3)C2=O)cc1	?	8.9µM*	-11%	·	-9%	7.5µM*	21*
C=CCN(CC=C)C(=O)Cc1ccc(F)cc1	20%	-7%	2%	-3%	27%	5%	·
O=C(Nc1ccccc1)OCCOc1ccc(Cl)cc1Cl	17%	-25%	-1%	·	·	·	·
c1ccn2cc(-c3ccc4c(c3)OCCO4)nc2c1	?	-8%	-5%	·	5%	?	·	PGK validate=?
Cn1c(=O)[nH]c2nc[nH]c2c1=O	-5%	-11%	-19%	-1%	·	-1%	·
OC[C@H]1O[C@@H](O[C@H]2[C@H](O)[C@@H](O)[C@H](O)O[C@@H]2CO)[C@H](O)[C@@H](O)[C@@H]1O	·	·	·	·	·	-1%	·
CC(C)=CCc1cc(-c2oc3cc(O)cc(O)c3c(=O)c2O)ccc1O	?	?	-14%	·	·	·	·	PGK validate=-28%
CCOc1ccc(C(=O)O/N=C(\N)c2ccccn2)cc1	46%	-24%	-6%	0%	10%	7%	·	PGK validate=9.2µM*
OC[C@@H](O)C(O)[C@H](O)CO	·	·	·	·	·	-4%	·
C#Cc1ccc(C(=O)NCc2ccc(N3CCCC3=O)cc2)cc1	?	16µM*	?	-35%	18µM*	-2%	42*
O=C1Nc2ccccc2/C1=N/N=C/c1ccc(-c2ccc([N+](=O)[O-])cc2)o1	31%	?	6%	-4%	-19%	?	?
CCN(CC)S(=O)(=O)c1cccc(C(=O)N/N=C/c2cc(OC)c(O)c(OC)c2)c1	-7%	-23%	-8%	-3%	12%	4%	·
COC(=O)c1c(NC(=O)c2nc3nc(C)cc(C(F)F)n3n2)sc2c1CCC2	?	-5%	-7%	-4%	30%	?	·
Cc1cccc2sc(NC(=O)Cn3c(C)csc3=O)nc12	43%	5%	-28%	-11%	·	-10%	·
Cc1ccc(NC(=O)CCS(=O)(=O)c2ccc(Br)s2)cc1	158%	-13%	-7%	·	2%	-2%[12.4 µM]	·
CCCCn1c(SCC(=O)Nc2cccc(OC)c2)nc2c(sc3ccccc32)c1=O	10%	1%	3%[60.1 µM]	·	81%	·	·
C[C@@H]1CN([C@@H](C)CO)C(=O)CCCn2nncc2CO[C@H]1CN(C)S(=O)(=O)c1cccs1	·	-16%	·	·	·	·	·
Cc1ccc(CNC(=O)c2nnn(CC(=O)Nc3cc(C)cc(C)c3)c2N)cc1	40µM*	?	?	·	?	-16%	34*
Nc1c(/C=C2/C=CC(=O)C(O)=C2)c(=O)nc2sc(CC(=O)N3CCCCC3)nn12	?	-10%	?	·	?	1.9µM*	·	PGK validate=1.6µM*
O=C(CSc1nccn1-c1cccc(Cl)c1)Nc1cccc(C(F)(F)F)c1	1%	-26%	0%[60.1 µM]	·	-19%	·	·
CC(C)CCN1CCN(Cc2ccc3nsnc3c2)CC1CCO (stereo not drawn)	25%	-2%	-18%	5%	-1%	-4%	·	PGK validate=-8%
CC(=O)c1cccc(NC(=O)c2cnn(-c3cccc(C)c3)c2-n2cccc2)c1	9%	-9%	-1%	·	-7%	·	·
CCC(Sc1nc2ccsc2c(=O)n1CCC(=O)O)C(=O)Nc1ccc(Cl)cc1 (stereo not drawn)	·	-14%	·	·	·	·	·
CCN(CC)c1ccc(C(=C2C=CC(=[N+](CC)CC)C=C2)c2ccc(S(=O)(=O)O)cc2S(=O)(=O)[O-])cc1	?	20µM*	-13%	·	·	·	·	PGK validate=16µM*
SMILES	Pol iota inh	Pol eta inh	Pol kappa inh	L3MBTL1 inh	POLB inh	APEX1 inh	Pol iota confirm	others
COc1ccc(NC(=O)Cc2ccc(Cl)c(Cl)c2)cn1	-10%	-4%	-13%	·	8%	?	·
COc1ccc(N(C(=O)c2snc(C(N)=O)c2N)C(C(=O)NC2CCCC2)c2cccs2)cc1OC (stereo not drawn)	8.9µM*	?	-18%	·	?	-6%	?
C/C(=N\NC(=O)c1cc(O)cc(O)c1)c1ccc(NC(=O)Cc2ccccc2)cc1	5µM*	3.2µM*	22µM*	·	1.6µM*	1.3µM*	·	PGK validate=1.8µM*
CN(C)c1ccc(/C=C/c2c3ccccc3cc[n+]2[O-])cc1	33%	·	-21%	·	·	·	·
Cc1ccccc1N1CCN(C2CCCN(C(=O)CCN3CCCCO3)C2)CC1 (stereo not drawn)	24%	-10%	-12%	·	31%	5%	·
N/C(=N\OC(=O)c1ccccc1)c1ccccn1	9%	-19%	-1%	-7%	21%	19%	·	PGK validate=10µM*
CCCCOc1ccc(CC(=O)N(C)OC)cc1	44%	·	-7%	·	·	·	·
C(=C\c1nc2ccccc2[nH]1)/c1ccccc1	6%	-2%	-20%	0%	4%	0%	·	PGK validate=16µM*
CCOc1ccc(NC(=O)Cn2cc(C(=O)c3ccc(CC)cc3)c(=O)c3cc(C)ccc32)cc1	16%	50µM*	-9%	·	?	·	?
CC(C)([CH2][Sn]([CH2]C(C)(C)c1ccccc1)([CH2]C(C)(C)c1ccccc1)[O][Sn]([CH2]C(C)(C)c1ccccc1)([CH2]C(C)(C)c1ccccc1)[CH2]C(C)(C)c1ccccc1)c1ccccc1	·	·	20%[60.1 µM]	·	·	-5%	·
O=C(O)c1ccc(-n2cccc2/C=C2\SC(=O)N(Cc3ccc(Cl)c(Cl)c3)C2=O)cc1	·	·	·	·	·	·	67*
CC(C)c1ccc(C(=O)C[N+]2(C)CCOCC2)cc1	32%	·	18%	·	·	·	·
O=S(=O)(c1ccc2ccccc2c1)N1CCN(c2nc(-c3ccccc3)nc3ccccc23)CC1	11%	·	-20%	·	·	·	·
Cc1nc(-c2ccc(C(=O)N3CCCC3)cc2)cs1	82%	1%	1%	·	-9%	-4%	·	PGK validate=18µM*
COC(=O)c1ccc(/C=N/NC(=O)c2ccc3nc[nH]c3c2)cc1	21%	-16%	-20%	·	6%	-19%	·
